Bioassay records (PubChem BioAssay)
Most compounds without a hit are left out; they make up all but 2.9% or so of the library.
IP6K1 inhibitor – inhibitors of human IP6K1; actives 0.81% (n = 140,000); IP6K1 kinase, ADP-Glo luminescence, 2 h; hits give low values; activity change, % (series mostly up to about 58 µM); in the data active = activity change below about -25%; also: % is scaled to controls: 0 for no effect and ±100 for the full control effect
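ADP-Glo luminescence measures ADP made by human IP6K1 during a 2 h RT reaction with ATP/IP6 (mix at 1.3 mM/130 uM); top library doses 57.5 and 19.1 uM final.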
KDM5B inh – blocks human KDM5B histone demethylase activity. actives 2.6% (n = 220,000). Q9UGL1. KDM5B demethylase, FDH-coupled NADH fluorescence (FDH is formaldehyde dehydrogenase). Potency, µM (titrated, usually from 57.7 µM), actives largely listed as inhibitors; also: potency is read from the fitted curve at half-maximal effect; 0% is about no effect; nearly all actives have a fitted effect of over 70% in size
Target sequence (Q9UGL1 whole entry, looked up): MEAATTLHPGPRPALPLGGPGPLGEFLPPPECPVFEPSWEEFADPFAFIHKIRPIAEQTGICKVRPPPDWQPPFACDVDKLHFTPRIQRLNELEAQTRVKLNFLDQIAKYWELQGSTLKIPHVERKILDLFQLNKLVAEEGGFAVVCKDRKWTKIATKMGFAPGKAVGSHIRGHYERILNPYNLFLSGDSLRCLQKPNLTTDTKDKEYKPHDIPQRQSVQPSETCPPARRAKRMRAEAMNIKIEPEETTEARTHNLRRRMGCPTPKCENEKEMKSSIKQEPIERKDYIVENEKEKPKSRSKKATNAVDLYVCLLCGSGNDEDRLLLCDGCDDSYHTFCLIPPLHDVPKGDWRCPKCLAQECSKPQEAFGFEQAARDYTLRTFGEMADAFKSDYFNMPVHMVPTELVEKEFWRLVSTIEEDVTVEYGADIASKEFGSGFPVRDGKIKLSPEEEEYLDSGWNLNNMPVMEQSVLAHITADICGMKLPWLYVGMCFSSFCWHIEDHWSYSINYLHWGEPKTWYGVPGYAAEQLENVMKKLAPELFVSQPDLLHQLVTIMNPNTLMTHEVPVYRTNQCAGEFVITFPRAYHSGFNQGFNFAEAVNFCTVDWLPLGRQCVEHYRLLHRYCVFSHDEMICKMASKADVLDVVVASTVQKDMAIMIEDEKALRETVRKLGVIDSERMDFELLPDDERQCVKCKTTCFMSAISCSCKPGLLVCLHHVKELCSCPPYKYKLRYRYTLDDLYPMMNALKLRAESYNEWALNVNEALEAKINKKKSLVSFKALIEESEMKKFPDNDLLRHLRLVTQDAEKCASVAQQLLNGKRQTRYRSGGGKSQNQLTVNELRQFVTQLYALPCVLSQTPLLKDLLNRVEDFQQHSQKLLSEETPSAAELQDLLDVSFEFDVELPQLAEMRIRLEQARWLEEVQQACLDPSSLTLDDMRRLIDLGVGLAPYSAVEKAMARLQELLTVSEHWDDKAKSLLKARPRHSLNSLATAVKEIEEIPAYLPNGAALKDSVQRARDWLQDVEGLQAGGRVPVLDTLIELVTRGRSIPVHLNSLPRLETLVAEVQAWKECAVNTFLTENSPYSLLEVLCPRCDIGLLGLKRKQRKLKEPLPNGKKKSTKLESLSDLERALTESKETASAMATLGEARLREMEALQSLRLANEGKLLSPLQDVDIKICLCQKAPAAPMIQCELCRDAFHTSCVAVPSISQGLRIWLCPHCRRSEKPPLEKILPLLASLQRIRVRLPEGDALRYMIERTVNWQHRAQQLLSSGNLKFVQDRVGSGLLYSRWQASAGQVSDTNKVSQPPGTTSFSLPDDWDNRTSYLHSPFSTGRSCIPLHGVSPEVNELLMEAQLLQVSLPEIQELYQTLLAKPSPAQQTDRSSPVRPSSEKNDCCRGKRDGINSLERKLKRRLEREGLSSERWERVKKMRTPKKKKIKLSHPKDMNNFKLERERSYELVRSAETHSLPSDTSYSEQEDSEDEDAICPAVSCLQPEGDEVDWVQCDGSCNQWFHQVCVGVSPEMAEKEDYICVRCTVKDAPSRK
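Here, H3K4me3 peptide (12.5 µM in substrate mix) is demethylated by KDM5BΔAP, 200 nM final, after 10 min compound exposure. Formaldehyde product is coupled through FDH (0.25 U/mL in mix) to NADH fluorescence; 30-min ΔRFU feeds dose-response curves.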
SNCA expr inh – reduces expression of the alpha-synuclein gene; actives 0.17% (n = 140,000); Potency, µM (top dose mostly 57.2 µM), inactives show at the top dose activity change, negative = inhibition, most hits filed as inhibitors; HEK-293 SNCA-luciferase knock-in, luminescence, 24 h;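 also: potency is read from the fitted curve at half-maximal effect; plate controls were DMSO cells for no effect and cell-free wells for full effect; nearly all actives have a fitted effect of over 45% in size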
HEK293 viab – cell viability loss counter-screen | HEK-293-SNCA-luc viability, GF-AFC fluorescence, 24 h | Potency, µM (top dose mostly 57.1 µM), for inactives: at the highest dose activity change, negative = cytotoxicity, usual class: cytotoxic | actives 0.12% (n = 150,000) | AID 1671193;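 also: potency is read from the fitted curve at half-maximal effect; 0% = DMSO-treated cells and -100% = medium-only wells without cells; nearly all actives have a fitted effect of over 30% in size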
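HEK-293-SNCA-luc cells (1500/well) plated 24 h, then exposed 24 h to a dilution series; GF-AFC added 30 min at 37C, fluorescence 405/540 nm; normalised to medium-only and DMSO wells, Hill fit.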
* hit, by the source's call; i = inactive; u = inconclusive; x = not tested or not shown; [ ] = another dose, or the depositor's remark. Unless noted, calls follow the shape of the dose curve; as a rule, active = well fitted curve in the direction sought with a large enough effect; inconclusive = small, poorly fitted or top-dose-only effect, or another doubt; inactive = no such curve, though single readings can be large; an effect the other way counts as inactive or inconclusive.

SMILES	IP6K1 inhibitor	KDM5B inh	SNCA expr inh	HEK293 viab
Cc1cn2cc(CNC(=O)c3ccc(CN4CCCN(C)CC4)[nH]c3=O)nc2s1	14	28µM*	u	-4%
Cc1ccc2c(C(=O)NCCc3cccnc3)cc(NC(=O)C(C)C)cc2n1	17	20µM*	-10%	-3%
c1c[nH]c(-c2nc3ccncc3[nH]2)c1	1	32µM*	0%[87.6 µM]	0%[87.6 µM]
Cc1ccc(NC(=O)N2CCc3c(c4ccccc4n3C)C2)cc1	5	22µM*	38%	3%
COCc1nc(NCc2cn3cc(C)sc3n2)cc(C2CC(N)C2)n1 (centres undefined)	-11	u	6%	4%
CCC(C)NC(=O)c1ccc(-c2cccc(C#N)c2)o1 (centres undefined)	13	25µM*	35%	-9%
O=c1ccc(N2CCC(NS(=O)(=O)c3ccc(Cl)s3)CC2)nn1CC1CC1	-2	14µM*	-31%	-5%
Cc1ccc2c(C(=O)N3CCN(c4ccccc4F)CC3)cc(NC(=O)C(C)C)cc2n1	6	u	-28%	-3%
Cc1nnn2c(C(=O)Nc3ccc(F)cc3)cccc12	10	u	167%[87.6 µM]	-8%[87.6 µM]
Cn1c(=O)c2c(ncn2CC(=O)c2cccc(C(F)(F)F)c2)n(C)c1=O	x	i	x	x
CCCCN(C)C(=O)CSc1nc2ccccc2nc1Cc1ccc(C)cc1	26	i	14µM*	u
O=C(NCc1c[nH]c2ncccc12)c1ccccc1Cl	-2	i	0%[87.6 µM]	4%[87.6 µM]
Cc1noc(-c2ccn3c(CNC(=O)c4ccc(F)c(Cl)c4)nnc3c2)n1	18	25µM*	3%	0%
CN1CC2(CCCN(CC3CC3)C2)c2cc(C(=O)Nc3ccn(C)n3)ccc21 (centres undefined)	39	u	-8%[87.6 µM]	1%[87.6 µM]
CC(C)CCNC(=O)C1(CCO)CCN(c2ncccn2)C1 (centres undefined)	-6	25µM*	4%	-5%
CCc1ccccc1-n1nc(-c2c(C)nc3scc(CC(=O)NCC(C)C)n3c2=O)cc1C	10	u	3%	-2%
O=C(c1ccc2nnc(-c3ccc(F)cc3)n2c1)N1CCOCC1	7	i	-15%	5%
Cc1cccc(Cn2cc3c(=O)n(CC(=O)Nc4ccc(C)c(F)c4)nc-3c3cc(F)ccc32)c1	6	i	22µM*	-14%
CC1(CCCCc2ccccc2)COc2ccc(C(=O)NC3CCC(O)CC3)cc2N1 (centres undefined)	8	40µM*	u	-6%[87.6 µM]
CCCCn1c(=O)c(C(=O)NCCc2ccccc2)nc2cccnc21	5	x	-24%	-4%
CC1(CCCCN2CCOCC2)COc2ccc(C(=O)NCc3cccc(F)c3)cc2N1 (centres undefined)	4	28µM*	32%	4%
O=C1CO[C@H]2CN(c3ncccn3)C[C@H]2N1Cc1ccccc1	3	35µM*	u	-1%[87.6 µM]
Cc1ccsc1-c1[nH]nc2ncc(-c3ccc(CO)cc3)nc12	-3	i	-15%[87.6 µM]	-24%[87.6 µM]
c1cn2cc(-c3ccc4cn[nH]c4c3)nc(Nc3ccc(N4CCOCC4)cc3)c2n1	-9	x	x	-14%
Cc1ccc(NC(=O)CN2C(=O)NC3(CCCCC3)C2=O)cc1C	2	u	-10%	-8%
SMILES	IP6K1 inhibitor	KDM5B inh	SNCA expr inh	HEK293 viab
CC(C)NC(=O)c1cc(-c2ccc(S(C)(=O)=O)cc2)nc2c1cnn2C	4	79µM*	19%	2%
COc1ccc(F)cc1-c1cccc(C(=O)NCC(=O)N2CCN(C)CC2)c1	3	x	x	x
O=C(Cc1ccccc1Cl)NCc1nnc2c(-c3nc(C4CC4)no3)cccn12	4	u	-14%	1%
Cc1ccc2c(C(=O)NCc3ccc(C(F)(F)F)cc3)cc(NC(=O)C(C)C)cc2n1	9	16µM*	-27%	-4%
Cc1cn2nc(C(=O)N3CCC(C)CC3)cc2c(N(C)Cc2ccccc2)n1	-2	28µM*	14%	-11%
Cc1noc(-c2cn(C3CCN(C(=O)c4cccc5[nH]ccc45)CC3)nn2)n1	17	u	4%	-1%
C[S+](=O)([O-])c1cccc(CN2CC(COc3ccccc3)C3(C2)CN(c2ccccc2)C3)c1 (centres undefined)	-9	35µM*	u	-13%
Cc1[nH]c2ccccc2c1C(=O)C(=O)NCC(=O)N(C)C	x	i	x	x
CCOc1ccccc1C(=O)N1CCC2(CC1)CN(c1ccncn1)CC2CO (centres undefined)	15	i	-17%	-1%[12.5 µM]
O=c1cc(N2CCOCC2)oc2c(NCc3ccc(F)cc3)nccc12	-2	35µM*	-6%[87.6 µM]	-10%[87.6 µM]
COc1ccc(CC(=O)N2CCC(C(=O)N3CCC(c4ccccc4)CC3)CC2)cc1	18	x	-7%	6%
O=C(c1nc(-c2cc(Cl)cc(Cl)c2)c2ccccn12)N1CCN(c2ncccn2)CC1	7	i	13%	12%
CC(C)CCNC(=O)c1ccc(-c2ccc(N3CCSCC3)nc2)cc1	9	22µM*	2%	-13%
Cn1c(=O)[nH]c(=O)c2c1nc(N1CCN(CC(N)=O)CC1)n2Cc1cccc(Cl)c1	x	i	x	x
CC(C)c1cc(C(=O)NC2CCN(c3ncccc3C#N)CC2)n(C)n1	-5	22µM*	u	-18%
O=C(c1ccc(=O)[nH]c1)N1CCC(C(=O)N2CCc3c(nc4cc(-c5ccccc5)[nH]n4c3=O)C2)CC1	7	u	3%	4%
O=C(C1CC(=O)N(c2n[nH]c3cccc(F)c23)C1)N1CCN(c2ccc(Cl)cc2)CC1 (centres undefined)	-8	22µM*	-24%	-10%
CCCNC(=O)NCC1c2cc(OC)c(OC)cc2CCN1C(=O)NCC (centres undefined)	4	i	-6%	1%
FC(F)Oc1ccc(/C=N/NC(=S)NCc2ccccc2)cc1	x	i	x	x
CCNC(=O)N(C1CC1)C1CCOC2(CCN(C(=O)c3cnc(C)cn3)CC2)C1 (centres undefined)	-13	i	-23%	1%
O=c1oc2ccc(Br)cc2cc1-c1csc(Nc2ccccc2)n1	x	i	x	x
COc1cc(-c2ccnc3nc(C4CCCCC4)nn23)cc(OC)c1OC	14	25µM*	8%	2%
O=C(NCCC1=CCCCC1)c1noc(-c2ccc[nH]c2=O)n1	-2	32µM*	u	-4%
O=C(NCc1nnc2ccc(-c3ccccc3)nn12)c1ccccn1	34	28µM*	14%	5%
O=C(NCc1nnc2cc(-c3nc(C4CC4)no3)ccn12)c1ccccc1	12	i	-24%	6%
SMILES	IP6K1 inhibitor	KDM5B inh	SNCA expr inh	HEK293 viab
Cc1cccc(-c2noc([C@@H]3Cc4nc[nH]c4CN3C(=O)c3ccc(F)cc3)n2)c1	-14	i	u	-8%[87.6 µM]
CCc1ccc(CN2CC3ON=C(C(=O)O)C3C2)cc1 (centres undefined)	-2	112µM*	-17%[87.6 µM]	6%[87.6 µM]
COc1cccc(-c2cc3c(=O)n(CCNC(=O)c4ccccc4F)ccn3n2)c1	-7	u	39%	-2%
O=C(c1ccoc1)N1CCC(Nc2cccn3ncnc23)CC1	13	13µM*	-11%	2%
Cc1ccc(C)c(COC(=O)Cn2cnc3c2c(=O)n(C)c(=O)n3C)c1	x	i	x	x
O=C(Nc1ccc(Cl)cc1F)N1CCc2nc3cc[nH]n3c(=O)c2C1	0	32µM*	7%	-1%
